Assay results published in PubChem BioAssay (NCI).
Values joined by “and” are separate entries in the source; they are usually repeats but may differ in a detail not shown here. Equal values may be shown once. This is part of a sample that, as a whole, favours compounds with a hit. Of some 83,000 tested, about 20% had one in any assay.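 Cells were grown in 96-well plates and exposed to the test compound at a single concentration for 48 hours; results are reported as percent growth, with values below 10 considered active.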 Active and inactive are the calls of the source.

Key:
Test in all cases: NCI-60 one-dose screen, 48 h (100 = growth as untreated, 0 = no growth, -100 = all killed)
Settings in all cases: 10 µM unless noted
[1] = system: NCI-H23 lung
[2] = system: NCI-H226 lung
[3] = system: NCI-H322M lung
[4] = system: HOP-62 NSCLC
[5] = system: NCI-H460 lung
[6] = system: HOP-92 NSCLC
[7] = system: NCI-H522 lung
[8] = system: A549/ATCC NSCLC
[9] = system: 786-0 renal
[10] = system: COLO 205 colon
[11] = system: DU-145 prostate
[12] = system: K-562 leukemia
[13] = system: MALME-3M melanoma
[14] = system: MDA-MB-231 breast
[15] = system: RXF 393 renal
[16] = system: SF-268 CNS
[17] = system: SF-295 CNS
[18] = system: SF-539 CNS
[19] = system: UACC-257 melanoma
[20] = system: M14 melanoma

| Compound | growth [1] | growth [2] | growth [3] | growth [4] | growth [5] | growth [6] | growth [7] | growth [8] | growth [9] | growth [10] | growth [11] | growth [12] | growth [13] | growth [14] | growth [15] | growth [16] | growth [17] | growth [18] | growth [19] | growth [20] |
| --- | --- | --- | --- | --- | --- | --- | --- | --- | --- | --- | --- | --- | --- | --- | --- | --- | --- | --- | --- | --- |
| CCCC(=O)Oc1ccc(CC)cc1 | 96.5% (inactive) | 110% (inactive) | 106% (inactive) | 98.9% (inactive) | 105% (inactive) | 115% (inactive) | 93% (inactive) | 101% (inactive) | 99.7% (inactive) | 104% (inactive) | 109% (inactive) | 96.7% (inactive) | 104% (inactive) | 111% (inactive) | 117% (inactive) | 96.9% (inactive) | 98.5% (inactive) | 101% (inactive) | 94.2% (inactive) | 99% (inactive) |
| O=C(N=C1C(=O)C2(CCCCC2)C2(N=C(c3ccccc3)OC2=O)C12CCCCC2)c1ccccc1 (stereo not given) | 66.9% (inactive) | 70.2% (inactive) | 96% (inactive) | 96.8% (inactive) | 69.5% (inactive) | 41.7% (inactive) | 37.9% (inactive) | 5.7% (active) | 77.7% (inactive) | 94% (inactive) | 79% (inactive) | 54.4% (inactive) | 77.6% (inactive) | 74.4% (inactive) | 69.5% (inactive) | 77.8% (inactive) | 77.3% (inactive) | 82.3% (inactive) | 67.7% (inactive) | 78% (inactive) |
| CCOC(=O)c1ccc(N2C(=O)C(Cl)(c3ccccc3)C2c2ccco2)cc1 (stereo not given) | 70.4% (inactive) | 81.1% (inactive) | 83.8% (inactive) | 110% (inactive) | 84.2% (inactive) | 63.7% (inactive) | 34.2% (inactive) | 86.2% (inactive) | 80.9% (inactive) | 96.7% (inactive) | 65.4% (inactive) | 31.1% (inactive) | 86.7% (inactive) | 80% (inactive) | 99.7% (inactive) | 77.8% (inactive) | 86.4% (inactive) | 96.2% (inactive) | 89.7% (inactive) | 98.7% (inactive) |
| C/C(CC(C)C)=N/NC(N)=S | 88.8% (inactive) | 85.8% (inactive) | 96.9% (inactive) | 99.4% (inactive) | 102% (inactive) | 78.2% (inactive) | 95.2% (inactive) | 83.6% (inactive) | 107% (inactive) | 102% (inactive) | 92.2% (inactive) | 56.2% (inactive) | 81.4% (inactive) | 100% (inactive) | 108% (inactive) | 88.8% (inactive) | 84.3% (inactive) | 105% (inactive) | 74.4% (inactive) | 84.4% (inactive) |
| COC(=O)c1ccccc1Cl | 103% (inactive) | 101% (inactive) | 97.4% (inactive) | 98.3% (inactive) | 106% (inactive) | 85.3% (inactive) | 102% (inactive) | 99.4% (inactive) | 102% (inactive) | 102% (inactive) | 106% (inactive) | 8.26% (active) | 95% (inactive) | 111% (inactive) | 121% (inactive) | 98.9% (inactive) | 92.1% (inactive) | 93.5% (inactive) | 102% (inactive) | 102% (inactive) |
| Cc1cc(NC(=O)NC(=O)c2ccccc2N(C)C)ccc1Oc1ncc(Br)cn1 | 19.3% (inactive) and 24.7% (inactive) | 55.6% (inactive) and 66.4% (inactive) | 44.4% (inactive) and 66.2% (inactive) | 37.7% (inactive) | 8.31% (active) and 10.8% (inactive) | 57.5% (inactive) | -22.2% (active) and 15.1% (inactive) | 43.9% (inactive) and 33.7% (inactive) | 27.9% (inactive) and 31.4% (inactive) | 14.2% (inactive) | -3.51% (active) and 20.7% (inactive) | 0.98% (active) and 20.3% (inactive) | 24.6% (inactive) and 55.2% (inactive) | 9.21% (active) and 34.1% (inactive) | 30.2% (inactive) and -1.61% (active) | 44.8% (inactive) and 63.6% (inactive) | 35.1% (inactive) and 36.1% (inactive) | -8.43% (active) and -14.3% (active) | 26% (inactive) and 73.5% (inactive) | 22.8% (inactive) and 17.1% (inactive) |
